Test systems include PHKG1; PHKG2; PIK3C2B; PIK3C2G; PIK3CA; PIK3CB; PIK3CD; PIK3CG.
What all share (conditions): concentration: 1 μM, replicates: in singlicate; n = 1
The test system of a further test is T1, PFTK1.
T1 construct: gene CDK14

Another test has as its system T2, PIK4CB.
T2 construct: gene PI4KB

The structures appear in SMILES notation.
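Also: KINOMEscan kinase panel screen.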

As to `O=C(NCCNc1ccnc(Nc2ccc(F)cc2)n1)Nc1ccccc1F` [GSK1379880], the “%Inh” value with PFTK1 amounted to 13%; with PHKG1, 0%; in the test on PHKG2, 0%; with PIK3C2B, 0%; in the test with PIK3C2G it was 62%; in the test on PIK3CA, 0%. In addition, the “%Inh” value in the test with PIK3CB was 0%; in the test with PIK3CD it was 21%; in the test on PIK3CG it was 0%; in the test on PIK4CB, 13%.

Regarding `CCn1cnc2c(N)ncnc21` [GW345098], the “%Inh” value in the test with PFTK1 turned out to be 2%; with PHKG1 it was 4%; in the test on PHKG2 it was 13%; in the test with PIK3C2B, 27%; with PIK3C2G it was 31%; in the test with PIK3CA, 29%. Further, the “%Inh” value in the test with PIK3CB was found to be 0%; in the test with PIK3CD, 0%; in the test with PIK3CG, 21%; in the test on PIK4CB, 1%.

Turning to `Fc1ccc(-c2ncn(CCCN3CCOCC3)c2-c2ccccn2)cc1` [SB-211742], the “%Inh” value in the test with PFTK1 worked out at 0%; in the test on PHKG1, 50%; in the test on PHKG2 it was 0%; with PIK3C2B, 0%; with PIK3C2G it was 0%; in the test on PIK3CA, 0%. Moreover, the “%Inh” value in the test on PIK3CB, with PIK3CD, in the test on PIK3CG and in the test with PIK4CB was 0% in each case.

In the case of `COc1cc2c(cc1OCCN1CCN(C)CC1)ncc1c3ccc(C#N)cc3[nH]c21`, the “%Inh” value in the test on PFTK1 came to 18%; with PHKG1, 98.2%; in the test with PHKG2 it was 99.8%; in the test on PIK3C2B, 0%; in the test with PIK3C2G, 25%; in the test on PIK3CA, 0%. The “%Inh” value with PIK3CB, with PIK3CD, in the test with PIK3CG and in the test with PIK4CB was 0% throughout.

`Fc1ccc(-c2nn3c(OCC(F)(F)F)cccc3c2-c2ccncc2)cc1` [GW514784]: the “%Inh” value in the test on PFTK1 is reported as 3%; in the test on PHKG1, 0%; in the test on PHKG2 it was 0%; in the test on PIK3C2B it was 0%; in the test with PIK3C2G, 0%; with PIK3CA it was 0%. Moreover, the “%Inh” value with PIK3CB amounted to 0%; in the test on PIK3CD, 30%; with PIK3CG, 0%; in the test with PIK4CB, 0%.

On to `COCCNC(=O)c1ccc(-c2cc(C(=O)NC3CC3)cc(F)c2C)cc1` [GW868318], for which the “%Inh” value with PFTK1 was 18%; in the test on PHKG1 it was 6%; with PHKG2, 0%; in the test with PIK3C2B it was 0%; in the test with PIK3C2G, 38%; in the test on PIK3CA, 28%. Besides, the “%Inh” value in the test with PIK3CB came to 49%; in the test on PIK3CD, 42%; in the test with PIK3CG, 29%; in the test on PIK4CB, 40%.

For `Cc1cn2c(=O)cc(N3CCOCC3)nc2n1Cc1cccc(Cl)c1Cl` [GSK2334006], the “%Inh” value is recorded as 0% in the test with PFTK1; 14% in the test on PHKG1; 14% with PHKG2; 36% with PIK3C2B; 1% in the test on PIK3C2G; 3% in the test on PIK3CA. In addition, the “%Inh” value in the test with PIK3CB came to 88%; in the test on PIK3CD, 100%; in the test on PIK3CG it was 22%; in the test on PIK4CB, 0%.

Take `CN(C(=O)c1ccc(-c2cc(-c3c[nH]nc3-c3ccccn3)ccn2)cc1)C1CCOCC1` [GW810083]: the “%Inh” value came out at 0% in the test on PFTK1; 1% in the test with PHKG1; 12% in the test on PHKG2; 0% in the test with PIK3C2B; 10% with PIK3C2G; 0% in the test on PIK3CA. Also, the “%Inh” value in the test on PIK3CB was 0%; with PIK3CD it was 1%; in the test on PIK3CG, 32%; in the test on PIK4CB, 40%.

For the molecule `CN1c2ccc(NCc3ccc(F)cc3)cc2-c2c(cnn2C)S1(=O)=O`, the “%Inh” value in the test with PFTK1, in the test with PHKG1, in the test on PHKG2, with PIK3C2B, in the test on PIK3C2G and in the test with PIK3CA was 0% in each case. In addition, the “%Inh” value in the test on PIK3CB, in the test with PIK3CD, in the test with PIK3CG and in the test with PIK4CB was 0% throughout.

`CNc1ncnc2[nH]ncc12` [SKF-18355]: the “%Inh” value was found to be 0% in the test with PFTK1; 0% with PHKG1; 0% in the test with PHKG2; 3% in the test on PIK3C2B; 0% in the test with PIK3C2G; 1% in the test with PIK3CA. In addition, the “%Inh” value in the test on PIK3CB was found to be 0%; with PIK3CD it was 0%; in the test on PIK3CG, 5%; in the test on PIK4CB, 17%.

For the molecule `Fc1ccc(-c2ncn(CCCN3CCOCC3)c2-c2cccnc2)cc1` [SB-211743], the “%Inh” value in the test with PFTK1 worked out at 0%; in the test on PHKG1 it was 3%; in the test on PHKG2 it was 0%; in the test with PIK3C2B, 0%; with PIK3C2G, 0%; in the test with PIK3CA, 10%. The “%Inh” value is 0% with PIK3CB, 0% in the test with PIK3CD, 0% in the test with PIK3CG and 17% with PIK4CB.

Regarding `O=c1cc(N2CCOCC2)nc2n(Cc3cccc4ccccc34)ccn12` [GSK2333389], the “%Inh” value in the test with PFTK1 came out at 0%; with PHKG1 it was 2%; in the test on PHKG2, 0%; in the test on PIK3C2B it was 0%; in the test on PIK3C2G, 0%; with PIK3CA, 0%. Besides, the “%Inh” value in the test with PIK3CB stood at 99.7%; in the test on PIK3CD, 89%; in the test with PIK3CG it was 3%; in the test on PIK4CB it was 6%.

For the molecule `CCCCCc1nc2c(N)ncnc2n1CCCCC` [SKF-97255], the “%Inh” value in the test on PFTK1 came out at 2%; in the test with PHKG1 it was 9%; in the test on PHKG2 it was 0%; in the test on PIK3C2B, 0%; with PIK3C2G it was 0%; in the test on PIK3CA it was 14%. Besides, the “%Inh” value in the test with PIK3CB is 0%; in the test with PIK3CD, 0%; in the test on PIK3CG it was 15%; with PIK4CB it was 1%.

For the molecule `c1ccc(-c2n[nH]cc2-c2ccnc3ccccc23)nc1` [GW271431], the “%Inh” value turned out to be 25% with PFTK1; 0% in the test on PHKG1; 0% with PHKG2; 0% in the test on PIK3C2B; 0% in the test on PIK3C2G; 0% in the test with PIK3CA. Further, the “%Inh” value stood at 0% with PIK3CB, 5% with PIK3CD, 0% with PIK3CG and 0% with PIK4CB.

Turning to `NS(=O)(=O)CCc1cccc(Nc2nccc(-c3c(-c4cccc(NC(=O)c5c(F)cccc5F)c4)nn4ccccc34)n2)c1` [GSK336735], the “%Inh” value in the test on PFTK1 stood at 26%; with PHKG1 it was 0%; in the test with PHKG2, 4%; in the test on PIK3C2B it was 0%; with PIK3C2G, 0%; with PIK3CA, 0%. Also, the “%Inh” value in the test with PIK3CB, with PIK3CD, with PIK3CG and in the test with PIK4CB was 0% throughout.

As to `COc1cc2c(cc1OC[C@@H](O)CO)ncc1c3ccc(C#N)cc3[nH]c21`, the “%Inh” value in the test with PFTK1 was determined as 0%; with PHKG1 it was 95.5%; with PHKG2 it was 99.2%; in the test with PIK3C2B, 0%; with PIK3C2G, 0%; with PIK3CA it was 18%. The “%Inh” value in the test with PIK3CB is recorded as 0%; in the test with PIK3CD, 2%; with PIK3CG, 9%; with PIK4CB, 0%.

Source of the values: publication PMC5540273 (PLoS ONE, 2017).
